Experiment: binders from COS7 lysate, DM2A8 probe, primary screen, torsin A project, cell lysate, small-molecule microarray, fluorescence 635/667 (AID 1065)
Details: higher = more signal, COS7 lysate expressing mutant human TOR1A

SMILES	composite z-score
O=C1O[C@H](c2ccccc2)[C@H](c2ccccc2)N2[C@H]1[C@@H](C(=O)N1CCCCCCC1)[C@]1(C(=O)Nc3ccc(C#CCCO)cc31)[C@H]2c1ccccc1OCCO	2.92
C#C[C@H](O[Si](C#Cc1ccc(Oc2ccccc2)cc1)(C(C)C)C(C)C)c1ccccc1	1.27
COC(=O)[C@@]1(Cc2ccc(F)cc2)[C@H]2c3cc(C(=O)N(C)C)n(Cc4ccc(Cl)c(C(F)(F)F)c4)c3C[C@H]2CN1C(=O)c1ccccc1	1.65

Experiment: small molecules captured by biotinylated probe aFGF2 – biochemical, small-molecule microarray, fluorescence 635/667, stem cell growth factor project, primary screen (AID 1067);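 note: measures binding of biotinylated aFGF2 protein to printed compounds on slides; z-score merges feature fluorescence and signal-to-noise across triplicate slides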
Details: higher = more signal

SMILES	composite z-score
C=CC(=C)[C@H]1Oc2ccccc2S(=O)(=O)N2CCC[C@@H]12	-0.116
C=C[C@@H](COC(=O)OC(C)(C)C)N(Cc1ccc(OC)cc1)S(=O)(=O)c1ccc(Br)cc1	-0.0598
COCC(=C=CC[C@@H](O)c1cccc(OCCO)c1)C[C@@H](O)c1ccccn1	-0.0707
O=C(CS)NCCCCCCNC(=O)[C@@H]1C[C@@H]2C(=O)NCC(=O)N2[C@@H]1c1cccc(OCCO)c1	-0.0768
C=C(CC1([C@@H](NP(=O)(c2ccccc2)c2ccccc2)[C@H]2C[C@@H]2CCCC)CC1)c1ccccc1	-0.218
COC(=O)[C@@]1(Cc2ccc(F)cc2)[C@H]2c3cc(C(=O)N(C)C)n(Cc4cc(F)c(F)c(F)c4)c3C[C@H]2CN1C(=O)c1ccccc1	0.261
CN(C)CCCC[C@@H]1NC(=O)[C@H]2C[C@@H](C(=O)NCCCCCCN)[C@@H](c3ccc(O)cc3)N2C1=O	0.128
CN(C)CCCCCCNC(=O)[C@H]1C[C@H]2C(=O)N[C@@H](CCCCN)C(=O)N2[C@H]1c1cccc(OCCO)c1	0.898
CC(C)=CCCC(C)=CC(O)C1C=CC2C(=O)N(C)C(=O)C2N1Nc1ccccc1 (stereo not given)	0.231
CCS[C@H]1[C@@H](C(=O)O)[C@H](c2ccc(C)cc2)N(S(=O)(=O)c2ccc(C)cc2)[C@@H]1CC	0.0288
CCC(CC)C(O)C1C=CC2C(=O)NC(=O)C2N1Nc1ccc(Cl)cc1Cl (stereo not given)	0.133
COC(=O)[C@@]1(Cc2ccc(F)cc2)[C@H]2c3cc(C(=O)N(C)C)n(Cc4ccccc4)c3C[C@H]2CN1C(=O)c1ccccc1	0.0103
C=CCNC(=O)[C@H]1[C@@H]2C(=O)O[C@@H](c3ccccc3)[C@@H](c3ccccc3)N2[C@@H](c2ccccc2OCCO)[C@]12C(=O)Nc1ccc(C#CCCO)cc12	0.882
COCCCNC(=O)[C@]1(CCC(=O)OC(C)(C)C)N=C(c2ccc(OCCCO)cc2)O[C@@H]1c1ccccc1CN=[N+]=[N-]	0.042
O=C1OCCC/C=C\[C@H]2OC34C=CCN(Cc5ccccc5)C(=O)[C@H]3N(CCCO)C(=O)[C@@H]4C12 (stereo not given in full)	-0.145
CN1C(=O)C2C=CC(C(O)C3CC=CCC3)N(N(c3ccccc3)c3ccccc3)C2C1=O (stereo not given)	0.0247
C=CCC(OC(C)=O)[C@@H]1[C@@H](N(Cc2ccc(-c3cccc(C(F)(F)F)c3)o2)C(=O)c2ccc(C)cc2)c2cc(OCCCO)ccc2N1C(=O)Cc1ccc2ccccc2c1 (stereo not given in full)	-0.102
CO[C@H]1O[C@H](CO)[C@@H](OC(=O)Nc2ccccc2)[C@H](OC(=O)Nc2ccccc2)[C@@H]1OC(=O)Nc1ccccc1	0.205
O=C(OCc1ccccc1)C1=CCC2c3[nH]c4ccccc4c3C(=O)C1N2S(=O)(=O)c1ccccc1[N+](=O)[O-] (stereo not given)	0.105
C=C(CCCC)/C(=C/C[C@@H](OC(C)=O)c1ccc(OCCO)cc1)c1cnc2ccccc2c1	-0.0598
COc1ccc([Si](C)(C)[C@@H]2[C@@H](CC(=O)N3CCC[C@H]3CO)O[C@]3(C(=O)N(c4ccccc4)c4ccccc43)[C@H]2C)cc1	-0.122
CC(C)NC(=O)[C@@]1(C)c2ccccc2C(=O)N(Cc2cc(C(F)(F)F)cc(C(F)(F)F)c2)[C@H]1c1ccc(CO)cc1	-0.128
CNS(=O)(=O)c1ccc(C)cc1	-0.14
O=C(c1ccccc1)N1Cc2ccccc2C[C@@]2(COC(c3ccc(OCCCO)cc3)=N2)C1=O	0.0292
COc1ccc(CCNC(=O)[C@@]2(Sc3ccc(C)cc3)CC(=O)N(C3Cc4ccccc4C3)[C@@H]2c2ccc(CO)cc2I)cc1	-0.0558
COc1cc2c(cc1OC)CN(C(=O)[C@@H]1[C@H]3C(=O)O[C@H](c4ccccc4)[C@H](c4ccccc4)N3[C@H](c3ccc(O)cc3)[C@@]13C(=O)Nc1ccccc13)CC2	-0.0614
COc1ccc([Si](C)(C)[C@@H]2[C@@H](CCO)O[C@]3(C(=O)N(Cc4ccc(N(C=O)c5ccccc5)cc4)c4ccccc43)[C@H]2C)cc1	-0.0332
